In PubChem BioAssay AID1554 (Broad Institute, 2009) one finds inhibition data, which are given here for 21 molecules.

Molecules are shown by their SMILES. The whole screen tested about 300,000 compounds, of which about 520 (0.17%) were called active. The full list was thinned out, with actives kept by preference. Unmarked numbers belong to inactive results. Rule as the data show it: active = inhibition above about 50%; inconclusive = no clear call, values can overlap the other calls; inactive = below that.

For orientation: inhibition means the change of the read-out against control, counted positive when it falls.

This assay is described as follows: PubChem AID 1554. Conditions: BJeLR (HRASV12) viability, CellTiter-Glo ATP luminescence, 48 h; stronger effect = higher value; concentration not given here.
With `CCOc1ccc(OCCSc2nc3ccccc3n2CC(=O)O)cc1`, the inhibition was -3.19%.
Take `CCCOc1ccc(C(=O)CCC(=O)OC(C)C(=O)Nc2ccc(NC(C)=O)cc2)cc1` (stereo unspecified): the inhibition is 0.465%.
The same measure for `CCOc1ccc(C(C)=O)cc1CSc1nnc(-c2ccncc2)n1CCOC`: -17.6%; for `OCCn1c(-c2ccccc2)csc1=Nc1ccccc1`: 3.02%.
Turning to `O=c1c(Cl)c(NC2CC2)cnn1-c1ccccc1`, the inhibition was -3.03%.
The same measure for `CC(C)(C)c1ccc(/C=C2\SC(=O)N=C2N)cc1`: -2.23%.
With `CCCOc1ccccc1C1CC(=O)Nc2cc3c(cc21)OCO3` (stereo unspecified), the inhibition is 21.8%.
Consider `CCOc1ccc(C(CC(=O)O)n2cnnn2)cc1OC` (stereo unspecified), for which the inhibition was -0.928%.
As for `C=CCc1c(C)nc2cc(-c3ccccc3)[nH]n2c1=O`, the inhibition is 2.64%.
Next, `COc1cc(OC)cc(C(=O)N[C@H](C(=O)Nc2nc3ccccc3[nH]2)C(C)C)c1`: 50.8% (active).
Turning to `COc1cc(-c2c(-c3ccc4c(c3)OCO4)noc2C)ccc1F`, the inhibition was -5.31%.
Take `COC(=O)c1ccc(OCC(O)CN(CCO)CC(O)Cn2ccc3ccccc32)cc1` (stereo unspecified): the inhibition is 1.45%.
On to `CCOC(=O)C1CCN(S(=O)(=O)c2ccc3c(c2)N(C(C)=O)CCO3)CC1`, for which the inhibition is 6.7%.
As for `Cc1c(C(=O)N(Cc2ccccc2)Cc2cccnc2)cnn1-c1ccc(F)cc1`, the inhibition was -6%.
The same measure for `CCOC(=O)COc1ccc([N+](=O)[O-])cc1`: -3.89%; for `CC(C)Cn1c(=O)c2ccccc2n2c(CCC(=O)NCc3ccccn3)nnc12`: -6.38%.
With `COc1ccccc1CCC(=O)OCC(=O)N1CCN(S(=O)(=O)c2ccc(C)cc2C)CC1`, the inhibition is -5.89%.
Next, `Nc1ccc(-n2nncc2-c2ccco2)cc1`: 11.6%; `COc1cc(NS(=O)(=O)c2ccc(NC(=O)CN3C(=O)c4ccccc4C3=O)cc2)ncn1`: -1.96%.
As to `O=C(NCc1ccccc1Cl)c1ccc2c(=O)n(CC3CCCO3)c(=S)[nH]c2c1` (stereo unspecified), the inhibition is 9.1%.
On to `COc1ccccc1N(C(=O)Cn1nnc2ccccc21)C(C(=O)NCc1ccco1)c1ccc(C)o1` (stereo unspecified), for which the inhibition is -3.41%.
